In all, about 25,000 sequences were measured (“ln(normalized median fluorescence intensity)”: median about 7.1, highest 2% from about 10 on). Only a selection was taken, and the highest values are over-represented in it overall.
Each sequence was assayed on PfSIP2 AP2 domain 1 (GST-tagged) (assay: gcPBM binding intensity (ln(normalized median fluorescence intensity)); higher = stronger DNA binding).
Outline: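 GST-fused DNA-binding domains of P. falciparum, expressed in E. coli, were applied at about 25 μg on average for 1 h to an Agilent 4 × 180k array of primer-extended double-stranded 36-bp intergenic genomic probes and negative controls. Binding intensity is the highest Masliner-normalised natural-log median intensity across replicate spots of either probe orientation, measured with Alexa488 anti-GST antibody and a 488 nm scan.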

Sequence	gcPBM binding intensity (ln)
TATGTGCACCCATGTACATGCGGACATATGTTATAT [TGCATGCA_site383]	12
ATATAAATTTTTTATGAACACACAAATACAGACACT [CACACA_site8848]	7.37
ATCTAATATATATTCTGTACGTAATTAAAACCACAA [XGTACX_site3152]	7.54
GTGTGCAAAAATTGTTGTACATTATATATAAAAAAA [XGTACX_site3246]	7.79
AAATGTAATAATAAATGTACAAACATATATATGTAT [XGTACX_site8718]	6.94
TAATTAATTTACATTTTAATTTTATACAAAATTTAT [CACACA_negctrl_site830]	6.7
GAAAATATTAAATGAAGTACAATATTTATGTTACTT [XGTACX_site8737]	6.71
TGAACATTATAGAAAAGTACTTAGTTTTTAAAAAGA [XGTACX_site6864]	7
AATATATAAACACGTACACACACATATATGTATATA [CACACA_site9168]	7.39
ATATATTTTTTTTTTTGTACGTATATTTATATAATT [XGTACX_site8719]	7.1
AATATAATATATTGCACACAAAAAGTGAATTATTCT [CACACA_site1684]	7.12
GGAGCACCCAGACACACACACACATATATATATATA [CACACA_site336]	9.19
AAAAATAAAACAATTACACACATAATTTTATTTTTA [CACACA_site928]	6.86
ACACACAATACAAAAGTGCATATAATAATTAATCAT	8.76
ACAATAAAGAACAGTATGCACTTTTATGCATGCGTA	8.94
CATTATAAAAAATAAAAAAGAAATAATTGTATATGC [CACACA_negctrl_site478]	7
TTAAATTACTAATGTGCACACATACTAACGTTTAAA [CACACA_site3573]	9.21
ATAATATATACTATATGTACATATCTTTTCCTCTTT [XGTACX_site5553]	7.1
TATTAATATTTACACACATGCGCACACATAAATAAA [TGCATGCA_site609]	9.31
TATTGTTCTTATTTAGTGCATATATAATATAATATA [GTGCAC_site9827]	9.38
CATAATATGTGGACTTTACACACTTGTTTTAAAATT [CACACA_site819]	6.87
TAAAATATATAAAACTGTACATTTTAAAGGCACAAC [XGTACX_site8342]	7.55
TACATGCTTATTTTAACACACAAATGGTAGTAATAA [CACACA_site766]	6.93

Sequence	gcPBM binding intensity (ln)
ATATATTATATTATATGTACTTAAAAAAGTGCAAAG [XGTACX_site318]	8.67
TATAAATATCTGTATGCACACATTTTTTTTGGAAAA [CACACA_site4734]	8.04
AATTTTTTTTTTTTTTTTTTTTATATATGTGTGTGT [XGTACX_negctrl_site129]	7.29
TTAAAAGAATATAATGCACACATTATTTTATTTTAT [CACACA_site3772]	7.03
TGATATTATATTGTGATGCACTTTAAAAATATAAAG [GTGCAC_site9509]	10.3
TATATATATAGAAATGCATGTTAATAAAAGTTATAA [TGCATGCA_site947]	8.13
GAAAAAAAAAAAAATACACACAAATTGGTATATAAC [CACACA_site6315]	6.75
ATATGGATTATACATACATGCATACATACATACATA [TGCATGCA_site475]	7.1
TATATTATTAATTAAGCACACATTATTTTTATAATA [CACACA_site3982]	6.89
TAATTAGCATAATACACATGCATACATTTATATATA [TGCATGCA_site542]	7.01
AATATTTGTTAAAGAGGTACACCATTTGGTAGGGAA [XGTACX_site2165]	7.06
ATACGATTGCAGTCAAAAAGGAAAATATAAAAAAAG [XGTACX_negctrl_site124]	7.29
ATATACATATATATATGTACTGAAAAGAAAAGAATT [XGTACX_site150]	7.08
TATGCACCCAGACACACACACACAACTAAAAAATAA [CACACA_site2567]	10.7
AATATTGTATATAATAAACACACAATATTAAAAATA [CACACA_site8262]	6.99
TGAACATATTAAAATTGTACATATGCACAATATGTA [XGTACX_site6801]	7.44
ATAATTTCATAATACGTGCACATAATATATAAAAAA	10.5
ATATGAAGTTATATAGTGCACATGTACAACCAAATC [GTGCAC_site9974]	10.4
AAAGAACAAATAAAACATAAAATAATATATATAGAT [CACACA_negctrl_site1764]	7.02
TTGTTTATCAACAGCACACACAACAACAACAACAAC [CACACA_site458]	7.25
TATATATTAATATTTACACACATGCGCACCCATAAA [CACACA_site2410]	12.1
ACTTTAACCTGAACGGTGCATAAAATTTTGGCATTA	10.8
ATGGTATAAAAAAATACACACTTATATATATTCTTA [CACACA_site4427]	6.86

Sequence	gcPBM binding intensity (ln)
TACATATATTTTTATACATGCATAACTTAGGACTTT [TGCATGCA_site113]	7.07
ATGTATTTATTATTTAGTACACATTATTTTCTTATA [XGTACX_site6365]	7.05
TATTTATTATTATGTACACACTATATTAAAACATAA [CACACA_site4549]	7.08
ACGAAAAGATATATATGTACATATATTAAAAAAAAA [XGTACX_site1517]	7.01
CATTAATAACAAAGTTGTACAAGATAATATTATATG [XGTACX_site6832]	7.26
GATTTTAATGGGTGTACACATTTATTTATATAAAGT [CACACA_site5317]	7.54
AATTTGAAATATGTGGTGCAGTTATATAATATGTTT [GTGCAC_site9885]	10.3
AAATGAATTTAACAATGTACACATATATTATAAATA [XGTACX_site1449]	7.13
CCTTTTTCTAATGGATGTACTTATTATATACATTAT [XGTACX_site281]	7.14
CTTATTGATTTAAAAAGTACATATATGTATATACAC [XGTACX_site4072]	7.05
GACTACACACAAGGGTGTACATATATATTATATATA [XGTACX_site2247]	7.31
CATTTATATAAAGAATGTACACACAGAAATGCACAC [XGTACX_site4718]	8.37
TATTAAAATATGTCAGTTCTTAAAAAGTTGATGAGT [GTGCAC_negctrl_site77]	7.17
GGAATAGTCGGGTGCATACACACCTTAAATATAATA [CACACA_site1081]	11.4
TAAATTATATTATGCACACTTAAAAATATATTTAAC [CACACA_site3512]	9.01
ATATACACCTGAGAGGTGCATATATATAAAATTTAC	11.2
AGCAAGACGGGGTGCACACAAACTAATATGCCGAAT [CACACA_site159]	12.1
AATATAAAAAGGCACACACACAAAAAAAAAAAAAAA [CACACA_site896]	7.13
AGGATATGCAGACACACACACATATAGATTTATATA [CACACA_site7100]	7.08
AAAAAAAAAACACACACATGCACATCATATTATATA [TGCATGCA_site133]	7.03
TGTATAATATTTGGTGCACACAAATTAACAACTGTT [CACACA_site9245]	11.4
TGTGCATAAATTTATGCACACATAAAAAAAAAAAAA [CACACA_site8954]	9.95
TTATTTATGATATATACACACTAACATTATTTATCC [CACACA_site6720]	6.95

Sequence	gcPBM binding intensity (ln)
CAAACAATTAAACAAACACACATATACAAGTATATA [CACACA_site8639]	7
AAATAATTAGAAATAGTGCACATAATTAAGGGATAC	10.1
CACCCACACCAACACACACACATATATATATATATA [CACACA_site362]	9.74
TATTTTATCATTTGCACACGCACACCCACATAAAAA [CACACA_site354]	8.03
ATAATGAACAAAGTAGTGCACTTTCCTTATCTTTTC	10.9
TTTTTGTATCCTTTTAATATTAAATAAAAGGAATGT [CACACA_negctrl_site1468]	7.02
ACAAATATGAGAAATTGTACATATAATAAAATAGTA [XGTACX_site2573]	6.93
CATACATACAGATATACACACATATATAATAATATA [CACACA_site5477]	7.14
ATTTTTTTTTTTTTATGTACATATAGGTGCAAATCA [XGTACX_site6748]	11.4
AACATTATTTTGTGTACACATTCGGTTATATTATAT [CACACA_site5628]	7.31
ATAATAAAAAAAATTAGTACATATATAAATATAAAT [XGTACX_site1937]	6.85
AAAAATTAACAAAAGGTGCAAACAAATAGTGGTTTT [GTGCAC_site9998]	10.8
TGTGCCCAAAATTATGCACACACCTAAAATTAATTT [CACACA_site2914]	7.79
CATTTGCACCCGCACACACACATAAAAAGAAAAATA [CACACA_site4350]	11.6
TTTTAAATTTTTTAAAGTACACGTCGAAAAGGTATA [XGTACX_site76]	7.93
ATCTTTCAATAATTCACACATATATATATATATATA [CACACA_site4598]	9.91
TTTTTAATTTCAATGGTGCAGTAATAATATAATAGT	10.5
ATTATTTATATTATGGTGCATAATTTTGGGTTTCTT	10.2
TTTTTTTTTTTTTTGGTGCAGTTCACATATTATATA [GTGCAC_site9996]	9.48
AATCAAAATTAATTAACACACAATTTTAATATTCTT [CACACA_site2063]	6.79
ATATTACACATATATGCACACATTGTAGTTATTTAT [CACACA_site8843]	9.43
AGATATATATATAGGTGTACTGGAATGAAATTGTTT [XGTACX_site8200]	6.94

Reference: the supplement of paper PMC11417369
